In PubChem BioAssay:

Each compound was assayed against Torsin-1A (Homo sapiens) (UniProt O14656) (assay: TOR1A wild-type binding on microarray – cell lysate, small-molecule microarray, lysate, 635/667 nm, primary screen (AID 1149)). Conditions: COS7 hTOR1A-WT lysate, 635 nm fluorescence, higher = more signal.
Torsin-1A (Homo sapiens), sequence (O14656 whole entry, looked up): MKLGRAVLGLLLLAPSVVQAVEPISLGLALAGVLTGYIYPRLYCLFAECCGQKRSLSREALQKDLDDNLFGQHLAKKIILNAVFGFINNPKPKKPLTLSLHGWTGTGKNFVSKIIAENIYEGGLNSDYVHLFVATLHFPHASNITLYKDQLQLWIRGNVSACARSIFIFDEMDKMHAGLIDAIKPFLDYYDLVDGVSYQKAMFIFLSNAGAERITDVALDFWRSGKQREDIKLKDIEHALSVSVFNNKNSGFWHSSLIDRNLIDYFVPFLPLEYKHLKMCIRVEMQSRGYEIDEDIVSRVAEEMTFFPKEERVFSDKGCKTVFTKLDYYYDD

SMILES	composite z-score
C=CCOC(=O)[C@@H]1[C@H]2C(=O)O[C@H](c3ccccc3)[C@H](c3ccccc3)N2[C@H](c2ccc(OCCOC(=O)[C@H]3C[C@H]4C(=O)N5CCC[C@H]5C(=O)N4[C@H]3c3ccc(O)cc3)cc2)[C@@]12C(=O)Nc1ccccc12	0.885
C[C@@H]1CC[C@H]2C(=O)N3[C@@H](CC[C@@H](C)[C@@H]3c3cccc(N4CCOCC4)c3)C(=O)N2[C@H]1c1cccc(N2CCOCC2)c1	1.38
COc1ccc(-c2ccccc2[C@@H]2N[C@H](C(=O)O)CC[C@H]2C)cc1	0.69
CN1CCC(CCCO)=CC1C1CC1 (stereo unspecified)	0.759
C=CCC(OC(C)=O)[C@@H]1[C@@H](N(Cc2cc3ccccc3o2)C(=O)c2ccc(C)cc2)c2cc(OCCCO)ccc2N1C(=O)c1ccc2ccccc2n1 (stereo partly specified)	0.369
C[C@H]1COC(=O)[C@H](Cc2ccccc2)NC(=O)[C@@H](C)COC(=O)[C@H](Cc2ccccc2)NC1=O	1.18
CCN1C(C)=C(C(=O)OC)[C@@H](c2ccccc2)N2C(=O)[C@@]3(C(=O)OC)O[C@@]12[C@@H]1C(=O)N(c2ccccc2)C(=O)[C@@H]13	0.224
CCCC/C=C/[C@H]([C@@H](O)Cc1ccccc1)N(CC#Cc1ccccc1)Cc1ccccc1Br	-0.335
Cc1ccc(S[C@]2(C(=O)NCCCN(C)C)CC(=O)N(C3CCCCC3)[C@@H]2c2ccc(CO)cc2I)cc1	0.0029
CO[C@@H]1COC(=O)[C@H](C)NC(=O)CC=C[C@@H](C)[C@H](NS(=O)(=O)c2ccc(C)cc2)COC(=O)CC=C[C@@H]1C	0.56
C=CCNC(=O)[C@H]1[C@@H]2C(=O)O[C@@H](c3ccccc3)[C@@H](c3ccccc3)N2[C@@H](c2ccccc2OCCO)[C@]12C(=O)N(C(=O)OCCOC)c1ccc(C#CCC(C(=O)OC)C(=O)OC)cc12	0.825
CC(=O)NCCCC[C@@H]1NC(=O)[C@@H]2C[C@H](C(=O)NCCCCCCN(C)C)[C@H](c3ccc(O)cc3)N2C1=O	1.49
O=C(NCC(O)CO)[C@]1(Cc2ccccc2)N=C(c2ccc(OCCCO)cc2)O[C@@H]1c1ccccc1 (stereo partly specified)	0.379
C[C@H]1NC(=O)[C@@H](C)NC(=O)[C@@]23C(=O)N[C@@H](Cc4ccccc4)C2[C@H](C)[C@@]2(C)O[C@H]2C3/C=C/C/C=C\CNC1=O (stereo partly specified)	0.153
CC(C)N1CC=CC23O[C@@H]4/C=C\CCCOC(=O)C4[C@H]2C(=O)N(CCO)[C@@H]3C1=O (stereo partly specified)	-0.373
C=CC[C@]1(C(=O)O)N=C(c2ccc(OCCCO)cc2)O[C@H]1c1ccccc1	-0.753
CC(C)CNC(=O)[C@@]1(C)c2ccccc2C(=O)N(Cc2ccc(OC(F)(F)F)cc2)[C@H]1c1ccc(CO)cc1	-0.0233
CO[C@H]1COC(=O)[C@H](Cc2ccccc2)NC(=O)CC=C[C@@H](C)[C@H](OC)COC(=O)CC=C[C@@H]1C	0.109

SMILES	composite z-score
C=C(COC)/C(=C/C[C@@H](OC(=O)c1ccncc1)c1ccc(OCCO)cc1)c1cc(C(=O)OC)ccc1OC	1.06
CSCC[C@@H]1NC(=O)CC=C[C@@H](C)COC(=O)[C@H](CCSC)NC(=O)CC=C[C@@H](C)COC1=O	0.138
O=C1OCC=C[C@H]2OC34C=CCN(Cc5ccccc5)C(=O)[C@H]3N(CCCCCO)C(=O)[C@@H]4[C@@H]12 (stereo partly specified)	-0.391
Cc1ccc(S[C@]2(C(=O)NCCN3CCOCC3)CC(=O)N(C3Cc4ccccc4C3)[C@@H]2c2ccc(CO)cc2I)cc1	-0.434
COC(=O)C[C@H]1O[C@]2(C(=O)N(C)c3ccccc32)[C@@H](C)[C@@H]1[Si](C)(C)c1ccc(OC)cc1	0.639
CC/C=C/C(=O)N(C[C@@H]1CCCO1)[C@@H]1CC(C(=O)NCCO)=C[C@H](Oc2c(I)cc(CO)cc2OC)[C@H]1O	0.553
C=C[C@H](OC)[C@@H](OC(=O)Nc1ccc(SC)cc1)c1ccc(OC)c(O)c1	-0.678
CN1C2C=C(c3ccc(CO)cc3)C(C3C(=O)N(C(N)=O)C(=O)C32)C1c1cccs1 (stereo unspecified)	0.0899
C=CCN(C(=O)C1N(c2ccc(CCO)cc2)C(=O)C2C(C(=O)O)C3C=CC21O3)C(C)(C)C (stereo unspecified)	-3.07
C=CCC1=C[C@H]2[C@H]([C@@H]3C=C[C@]2(CC=C)C(=O)[C@]32CO2)[C@@]2(CO2)C1=O	0.919
Cc1ccc(S[C@]2(C(=O)O)CC(=O)N(Cc3ccccc3)[C@@H]2c2ccc(CO)cc2)cc1	0.0253
CCCNC(=O)[C@@H]1c2ccccc2C(=O)N(Cc2cc(F)cc(C(F)(F)F)c2)[C@H]1c1ccc(CO)cc1	0.528
O=C1c2ccccc2[C@](Cc2ccccc2I)(C(=O)O)[C@H](c2ccc(CO)cc2)N1C1CCCCC1	0.0702
[N-]=[N+]=NCc1ccccc1C[C@]1(C(N)=O)N=C(c2ccc(OCCCO)cc2)O[C@H]1c1ccccc1CN=[N+]=[N-]	0.105
CO[C@H]1COC(=O)[C@H](C)NC(=O)CC=C[C@@H](C)[C@H](NS(=O)(=O)c2ccc(C)cc2)COC(=O)[C@@H](OCc2ccccc2)C=C[C@@H]1C	0.196
COC(=O)c1c(CC[C@@H](CO)NC(=O)N[C@H](Cn2cc(-c3cncn3C)nn2)C(C)C)oc(C(C)=O)c1C(=O)OC	0.422
C=C(COC)/C(=C/C[C@@H](OC(C)=O)c1cccc(OCCO)c1)c1cc(C(=O)OC)ccc1OC	0.284
CC(C)[Si]1(C(C)C)O[C@@H](c2ccccc2)c2cc(C3CC3)nc(-c3ccc(Oc4ccccc4)cc3)c21	-0.617
